# Assay results: the supplement of paper PMC10849652
# Targets with a hit are over-represented here; the source holds about 7,900 in all. About 0.6% of all pairs of compound and target were hits. A number with no mark means an inactive call.
# Legend:
# Experiment in all cases: log2 fold change, soluble protein after heating vs DMSO (PISA); higher = thermal stabilisation; K562 cells, 10 uM, 30 min; active = over 0.2 and 3.5 SD of the protein, either way, in both replicates (recomputed)
# bafetinib = compound: Cc1ccc(NC(=O)c2ccc(CN3CC[C@H](N(C)C)C3)c(C(F)(F)F)c2)cc1Nc1nccc(-c2cncnc2)n1 [bafetinib]
# Outline: (§1)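 K562 cells (2×10^6 cells/mL) were treated with 10 μM compound for 30 min, and aliquots were heated for 3 min over 48°C-58°C. Pooled aliquots were extracted in PBS with 0.5% NP-40 at 4°C, and the supernatant after 21,000xg for 90 min was measured by TMTpro 16plex LC-MS/MS with channel sums equalised. Reported thermal stability, relative to control samples and from duplicates, is a log2 fold change.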
# [1] = compound: Cc1cccc(CC(=O)N2CCc3c2ccc(-c2cn(C)c4ncnc(N)c24)c3F)n1
# Outline: as §1
# nilotinib = compound: Cc1cn(-c2cc(NC(=O)c3ccc(C)c(Nc4nccc(-c5cccnc5)n4)c3)cc(C(F)(F)F)c2)cn1 [nilotinib]
# Outline: as §1
# [2] = compound: Cc1nc(Nc2n[nH]c3c2CN(C(=O)N[C@H](CN(C)C)c2ccccc2)C3(C)C)c2sccc2n1
# Outline: as §1
# dasatinib = compound: Cc1nc(Nc2ncc(C(=O)Nc3c(C)cccc3Cl)s2)cc(N2CCN(CCO)CC2)n1 [dasatinib]
# Outline: as §1
# [3] = compound: Cc1ncc(-c2ccnc(Nc3ccc(S(C)(=O)=O)cc3)n2)n1C(C)C
# Outline: as §1
# [4] = compound: Cn1cc(-c2ccc3c(c2)CCN3C(=O)Cc2cccc(C(F)(F)F)c2)c2c(N)ncnc21
# Outline: as §1
# [5] = compound: Cn1cc(-c2ccc3nnc(C(F)(F)c4ccc5ncccc5c4)n3n2)cn1
# Outline: as §1
# tipifarnib = compound: Cn1cncc1[C@@](N)(c1ccc(Cl)cc1)c1ccc2c(c1)c(-c1cccc(Cl)c1)cc(=O)n2C [tipifarnib]
# Outline: as §1
# mubritinib = compound: FC(F)(F)c1ccc(/C=C/c2nc(COc3ccc(CCCCn4ccnn4)cc3)co2)cc1 [mubritinib]
# Outline: as §1
# UniProt P35611, sequence (P35611 whole entry, looked up): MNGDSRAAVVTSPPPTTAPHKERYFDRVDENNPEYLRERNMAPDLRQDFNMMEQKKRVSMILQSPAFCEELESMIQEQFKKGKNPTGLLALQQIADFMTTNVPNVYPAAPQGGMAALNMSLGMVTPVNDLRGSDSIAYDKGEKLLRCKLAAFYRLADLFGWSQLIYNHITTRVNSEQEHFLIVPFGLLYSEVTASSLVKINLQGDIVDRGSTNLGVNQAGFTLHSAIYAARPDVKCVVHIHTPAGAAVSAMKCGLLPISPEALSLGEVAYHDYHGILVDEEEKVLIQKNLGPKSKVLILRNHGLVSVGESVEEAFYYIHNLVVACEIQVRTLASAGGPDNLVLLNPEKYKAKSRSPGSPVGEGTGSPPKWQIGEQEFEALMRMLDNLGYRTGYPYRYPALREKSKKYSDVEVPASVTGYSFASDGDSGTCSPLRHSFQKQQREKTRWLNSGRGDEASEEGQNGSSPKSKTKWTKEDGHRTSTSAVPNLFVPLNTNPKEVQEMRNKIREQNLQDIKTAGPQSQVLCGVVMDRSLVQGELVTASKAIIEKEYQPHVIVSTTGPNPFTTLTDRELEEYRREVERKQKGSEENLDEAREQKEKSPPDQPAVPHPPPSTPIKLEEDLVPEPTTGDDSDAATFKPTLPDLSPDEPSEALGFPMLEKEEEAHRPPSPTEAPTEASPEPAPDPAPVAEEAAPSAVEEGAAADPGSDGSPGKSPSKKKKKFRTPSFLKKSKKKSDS
# UniProt Q14CW9, sequence (Q14CW9 whole entry, looked up): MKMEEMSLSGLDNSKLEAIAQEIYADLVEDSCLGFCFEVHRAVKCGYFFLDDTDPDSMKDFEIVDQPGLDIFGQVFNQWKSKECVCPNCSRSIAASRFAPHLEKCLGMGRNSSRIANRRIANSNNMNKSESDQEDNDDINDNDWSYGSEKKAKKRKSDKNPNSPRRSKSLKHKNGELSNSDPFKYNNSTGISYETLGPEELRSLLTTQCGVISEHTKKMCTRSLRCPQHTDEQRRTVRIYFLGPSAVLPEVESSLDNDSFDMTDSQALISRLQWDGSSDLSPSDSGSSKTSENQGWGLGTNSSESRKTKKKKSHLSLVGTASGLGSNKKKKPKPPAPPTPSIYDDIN
# UniProt P35612, sequence (P35612 whole entry, looked up): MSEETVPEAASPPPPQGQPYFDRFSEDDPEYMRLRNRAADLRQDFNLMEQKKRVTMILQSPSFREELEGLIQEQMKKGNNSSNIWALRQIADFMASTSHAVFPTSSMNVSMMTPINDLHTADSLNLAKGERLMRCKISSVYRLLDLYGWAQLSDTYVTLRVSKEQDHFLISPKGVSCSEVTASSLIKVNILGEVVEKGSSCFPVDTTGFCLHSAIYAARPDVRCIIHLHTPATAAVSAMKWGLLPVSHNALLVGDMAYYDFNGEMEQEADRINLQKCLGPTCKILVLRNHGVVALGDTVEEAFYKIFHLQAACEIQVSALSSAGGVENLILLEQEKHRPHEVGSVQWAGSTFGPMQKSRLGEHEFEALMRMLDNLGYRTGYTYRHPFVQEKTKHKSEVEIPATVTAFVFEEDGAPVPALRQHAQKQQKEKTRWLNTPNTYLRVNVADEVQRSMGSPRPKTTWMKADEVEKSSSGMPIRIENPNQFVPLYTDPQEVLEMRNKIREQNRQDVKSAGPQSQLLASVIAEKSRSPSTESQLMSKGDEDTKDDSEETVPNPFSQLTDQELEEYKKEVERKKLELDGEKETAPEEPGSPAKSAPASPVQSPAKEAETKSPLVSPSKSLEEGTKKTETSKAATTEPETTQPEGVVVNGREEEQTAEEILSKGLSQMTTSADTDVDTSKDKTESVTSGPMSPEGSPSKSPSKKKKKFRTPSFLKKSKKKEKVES
# UniProt Q8WV93, sequence (Q8WV93 whole entry, looked up): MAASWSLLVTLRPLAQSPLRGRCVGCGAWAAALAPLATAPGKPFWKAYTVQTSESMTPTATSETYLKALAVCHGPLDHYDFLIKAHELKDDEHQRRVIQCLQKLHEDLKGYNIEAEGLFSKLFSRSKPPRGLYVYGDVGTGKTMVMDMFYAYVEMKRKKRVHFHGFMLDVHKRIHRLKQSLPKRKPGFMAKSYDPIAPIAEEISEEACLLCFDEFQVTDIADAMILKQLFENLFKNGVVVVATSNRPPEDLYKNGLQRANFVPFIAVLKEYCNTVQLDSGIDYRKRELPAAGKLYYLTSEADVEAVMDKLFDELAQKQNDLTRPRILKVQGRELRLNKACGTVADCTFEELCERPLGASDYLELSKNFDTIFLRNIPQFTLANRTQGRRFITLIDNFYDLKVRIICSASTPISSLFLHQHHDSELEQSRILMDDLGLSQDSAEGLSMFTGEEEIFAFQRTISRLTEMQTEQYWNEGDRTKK
# UniProt Q8IUR7, sequence (Q8IUR7 whole entry, looked up): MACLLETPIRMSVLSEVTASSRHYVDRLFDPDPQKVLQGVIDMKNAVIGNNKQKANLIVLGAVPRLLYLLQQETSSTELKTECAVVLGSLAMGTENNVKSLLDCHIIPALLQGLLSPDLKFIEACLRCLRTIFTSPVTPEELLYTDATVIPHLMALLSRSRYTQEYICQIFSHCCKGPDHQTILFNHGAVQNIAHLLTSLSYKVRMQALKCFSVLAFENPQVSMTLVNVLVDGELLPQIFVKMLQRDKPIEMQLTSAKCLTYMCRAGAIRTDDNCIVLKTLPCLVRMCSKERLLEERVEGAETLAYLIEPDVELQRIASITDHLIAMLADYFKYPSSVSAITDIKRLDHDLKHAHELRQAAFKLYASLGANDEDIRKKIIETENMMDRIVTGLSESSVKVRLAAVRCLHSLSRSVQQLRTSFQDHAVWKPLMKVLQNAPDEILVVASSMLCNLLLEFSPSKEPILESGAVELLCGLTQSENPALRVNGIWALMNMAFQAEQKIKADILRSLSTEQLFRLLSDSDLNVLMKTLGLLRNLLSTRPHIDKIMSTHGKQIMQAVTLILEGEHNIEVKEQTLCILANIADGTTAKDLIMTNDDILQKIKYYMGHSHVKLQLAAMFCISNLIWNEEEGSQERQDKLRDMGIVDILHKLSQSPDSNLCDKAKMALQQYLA
# UniProt Q04771, sequence (Q04771 whole entry, looked up): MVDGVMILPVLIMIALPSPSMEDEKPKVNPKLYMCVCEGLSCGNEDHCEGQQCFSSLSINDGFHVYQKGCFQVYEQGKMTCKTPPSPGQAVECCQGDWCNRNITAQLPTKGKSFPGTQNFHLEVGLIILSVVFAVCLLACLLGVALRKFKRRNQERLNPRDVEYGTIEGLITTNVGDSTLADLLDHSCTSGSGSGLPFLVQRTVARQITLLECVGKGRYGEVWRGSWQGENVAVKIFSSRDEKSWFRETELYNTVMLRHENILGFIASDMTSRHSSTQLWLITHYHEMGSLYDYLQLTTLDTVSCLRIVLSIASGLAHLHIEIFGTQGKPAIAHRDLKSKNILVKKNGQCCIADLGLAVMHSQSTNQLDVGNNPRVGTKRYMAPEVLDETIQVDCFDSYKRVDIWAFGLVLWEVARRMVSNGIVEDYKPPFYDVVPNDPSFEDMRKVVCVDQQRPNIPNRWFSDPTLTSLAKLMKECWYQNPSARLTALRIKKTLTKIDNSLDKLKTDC
# UniProt Q9NXW9, sequence (Q9NXW9 whole entry, looked up): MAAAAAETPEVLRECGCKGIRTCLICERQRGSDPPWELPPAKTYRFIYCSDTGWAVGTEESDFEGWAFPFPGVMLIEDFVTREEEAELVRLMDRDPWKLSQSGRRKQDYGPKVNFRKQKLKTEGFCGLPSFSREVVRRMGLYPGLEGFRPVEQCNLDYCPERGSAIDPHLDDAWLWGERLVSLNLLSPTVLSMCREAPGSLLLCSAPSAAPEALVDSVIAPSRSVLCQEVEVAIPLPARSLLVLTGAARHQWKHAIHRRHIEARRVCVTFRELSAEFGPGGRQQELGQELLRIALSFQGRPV
# UniProt P54252, sequence (P54252 whole entry, looked up): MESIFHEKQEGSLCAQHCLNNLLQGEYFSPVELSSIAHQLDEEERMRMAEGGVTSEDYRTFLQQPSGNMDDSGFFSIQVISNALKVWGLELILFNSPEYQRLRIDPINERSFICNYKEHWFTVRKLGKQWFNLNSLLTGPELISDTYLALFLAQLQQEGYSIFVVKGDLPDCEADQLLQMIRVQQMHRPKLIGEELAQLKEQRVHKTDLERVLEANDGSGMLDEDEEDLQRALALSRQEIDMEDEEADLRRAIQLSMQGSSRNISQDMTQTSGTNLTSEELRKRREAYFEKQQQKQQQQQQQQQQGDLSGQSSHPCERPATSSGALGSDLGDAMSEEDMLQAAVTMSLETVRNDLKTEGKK
# UniProt P17544, sequence (P17544 whole entry, looked up): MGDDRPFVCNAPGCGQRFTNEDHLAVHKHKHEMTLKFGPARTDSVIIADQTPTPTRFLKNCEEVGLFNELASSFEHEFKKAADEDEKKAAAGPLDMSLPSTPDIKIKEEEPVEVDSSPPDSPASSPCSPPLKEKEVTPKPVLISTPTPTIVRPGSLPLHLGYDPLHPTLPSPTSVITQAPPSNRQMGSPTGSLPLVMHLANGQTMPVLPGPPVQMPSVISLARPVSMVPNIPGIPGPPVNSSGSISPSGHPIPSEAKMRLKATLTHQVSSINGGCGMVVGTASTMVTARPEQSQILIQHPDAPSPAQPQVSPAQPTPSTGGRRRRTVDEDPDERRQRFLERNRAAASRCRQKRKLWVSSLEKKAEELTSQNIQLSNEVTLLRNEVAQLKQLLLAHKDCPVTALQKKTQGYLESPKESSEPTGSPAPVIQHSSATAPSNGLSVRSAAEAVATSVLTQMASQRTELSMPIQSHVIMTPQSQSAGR
# UniProt Q9H7T9, sequence (Q9H7T9 whole entry, looked up): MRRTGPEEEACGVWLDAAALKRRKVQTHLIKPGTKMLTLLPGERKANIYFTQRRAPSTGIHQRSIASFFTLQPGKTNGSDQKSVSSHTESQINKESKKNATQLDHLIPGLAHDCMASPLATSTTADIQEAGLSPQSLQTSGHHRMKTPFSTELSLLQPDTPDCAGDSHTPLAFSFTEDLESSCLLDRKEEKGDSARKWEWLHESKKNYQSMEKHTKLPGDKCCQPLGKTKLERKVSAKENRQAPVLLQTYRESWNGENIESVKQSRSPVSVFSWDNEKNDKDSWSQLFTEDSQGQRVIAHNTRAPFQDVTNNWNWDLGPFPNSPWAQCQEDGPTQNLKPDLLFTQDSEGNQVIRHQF
Target,log2 fold change (bafetinib),log2 fold change [1],log2 fold change (nilotinib),log2 fold change [2],log2 fold change (dasatinib),log2 fold change [3],log2 fold change [4],log2 fold change [5],log2 fold change (tipifarnib),log2 fold change (mubritinib)
B4GALNT1 (UniProt Q00973),0.141,-0.042,0.083,0.012,0.076,-0.125,-0.128,0.036,0.025,0.015
ASB6 (UniProt Q9NWX5),-0.039,0.014,-0.066,-0.279,,-0.07,,-0.034,-0.02,0.037
ATF1 (UniProt P18846),-0.12,0.018,0.035,-0.09,,0.064,-0.006,,0.06,0.057
ABCA4 (UniProt P78363),-0.025,-0.149,0.106,0.095,,0.045,0.016,-0.071,,0.154
ACSL6 isoform 1 (UniProt Q9UKU0),0.147,0.057,-0.066,-0.066,0.036,-0.025,,0.014,,0.015
ATXN3 isoform 1 (UniProt P54252),0.03,0.021,-0.038,-0.11,,-0.021,0.001,0.033,0.026,0.018
APOBEC3G (UniProt Q9HC16),-0.016,,0.028,0.079,0.075,0.028,,-0.042,-0.012,0.03
AP4S1 (UniProt Q9Y587),0.068,,-0.015,-0.016,-0.036,0.072,-0.103,,0.076,-0.013
ACOX3 (UniProt O15254),0.053,,0.159,-0.028,,0.107,-0.009,,0.272,-0.241
ADD3 isoform 2 (UniProt Q9UEY8),,0.05,,,-0.116,,0.152,-0.026,-0.067,-0.007
ADD2 isoform 9 (UniProt P35612),0.021,,,,,,,-0.002,0.149,-0.125
BDH2 (UniProt Q9BUT1),0.114,0.069,,,0.031,,0.063,-0.032,0.017,0.274
ACTR3B (UniProt Q9P1U1),,0.035,0.036,-0.082,,-0.001,,-0.051,0.129,
ABCA3 (UniProt Q99758),0.164,-0.053,,,-0.027,,-0.022,0.019,0.058,
ANGEL1 (UniProt Q9UNK9),0.015,,,,,,,-0.063,,
ARHGAP4 isoform 2 (UniProt P98171),0.709 (active),,-0.137,0.436,-0.097,-0.174,-0.06,-0.046,0.161,-0.164
AKNA (UniProt Q7Z591),,,,,,,-0.134,,0.215,
AP2M1 (UniProt C9JTK4),-0.174,,-0.02,0.212,0.029,-0.161,-0.17,,,0.08
ACVR1 (UniProt Q04771),,-0.068,,,0.041,,0.029,,-0.006,-0.124
ALDH2 isoform 2 (UniProt P05091),-0.029,-0.124,,,,,,0.244,0.015,
AUNIP isoform 2 (UniProt Q9H7T9),,,,,-0.284,,-0.006,,-0.844 (active),

Target,log2 fold change (bafetinib),log2 fold change [1],log2 fold change (nilotinib),log2 fold change [2],log2 fold change (dasatinib),log2 fold change [3],log2 fold change [4],log2 fold change [5],log2 fold change (tipifarnib),log2 fold change (mubritinib)
ATF7 isoform 6 (UniProt P17544),0.02,,-0.026,-0.081,0.504 (active),-0.019,0.055,-0.266,0,0.018
BRMS1 (UniProt Q9HCU9),,0.029,,,0.035,,,,,0.179
AGAP3 isoform 4 (UniProt Q96P47),-0.144,,0.138,-0.016,,-0.049,-0.077,-0.082,-0.012,-0.156
AZI2 (UniProt Q9H6S1),-0.049,,0.179,0.481,,0.099,,0.105,,
AFG1L (UniProt Q8WV93),-0.041,,-0.061,-0.048,-0.023,0.043,0.077,0.109,0.19,0.031
BAP18 isoform 3 (UniProt Q8IXM2),,-0.182,,,,,,,,0.117
AARSD1 (UniProt Q9BTE6),0.142,,0.029,-0.078,-0.606,-0.012,0.121,,-0.19,0.066
ARL4A (UniProt P40617),0.145,,,,,,,,,0.078
BAIAP2 isoform 4 (UniProt Q9UQB8),,,,,,,-0.018,,,
ADD1 isoform 4 (UniProt P35611),-0.034,0.033,,,,,0.114,,,
AFDN isoform 1 (UniProt P55196),-0.053,-0.077,,,-0.152,,-0.027,0.07,,0.031
AIF1 (UniProt P55008),0.035,,,,,,,0.153,0.051,
BRD2 isoform 2 (UniProt P25440),0.136,0.476,,,-0.32,,0.11,,-0.171,
APAF1 (UniProt O14727),,0.042,-0.058,-0.015,-0.121,-0.268,-0.122,-0.016,-0.152,-0.032
ALKBH4 (UniProt Q9NXW9),0.038,0.087,,,0,,-0.022,0.017,-0.001,-0.122
AUH (UniProt Q13825),-0.102,0.024,,,0.145,,-0.072,0.007,-0.011,0.048
ARMC8 isoform 6 (UniProt Q8IUR7),-0.012,,-0.034,-0.079,,-0.052,,,,
ATXN7L3 isoform 2 (UniProt Q14CW9),-0.123,,0.024,0.043,,-0.054,,0.03,,0.086
BRAF (UniProt P15056),0.067,0.019,,-0.099,,-0.014,0.03,0.01,-0.034,-0.059
"BRAF, A0A2R8Y8E0",,,-0.419,0.112,,-0.236,,0.052,,0.113
BRD8 isoform 2 (UniProt Q9H0E9),-0.057,0.064,,,-0.136,,-0.022,-0.038,-0.038,
